This note sets out measurements from ChEMBL document CHEMBL4513216, “Probing the Open Global Health Chemical Diversity Library for Multistage-Active Starting Points for Next-Generation Antimalarials” (ACS Infect Dis, 2020).

Among all 69,000 compounds or so, about 8,600 (12%) showed an effect of 50% or more. Many of the other results were omitted from the sample, so strong results are more common in it than they were.

For the assay, the system named is Plasmodium berghei. In words: Screen against P. berghei liver stage (PbLuc), transformed with Luciferase, at 10uM. Type of assay: functional, HepG2. The settings on record: tested at 10 uM.
`Cc1cccc(CN2CCn3cc(Cn4cccn4)nc3C2)n1`: the INHIBITION is listed as -46.9%.

On to `CCc1c(C)sc2nc3n(CCN4CCCCC4)nc(SC)n3c(=O)c12`, for which the INHIBITION amounted to 35.1%.

Take `CCOCc1nc(N2CCCC2)sc1C(=O)NCCC(=O)OCC`: the INHIBITION is given as 2.55%.

`O=C(c1cccnc1)N1CCOC2(COCCN(c3cncnc3)C2)C1` (stereo not given): the INHIBITION was found to be -2.41%.

As to `CC(NC(=O)N1CCNC(=O)CC1)c1ccc(OC(F)F)cc1` (stereo not given), the INHIBITION was -18.3%.

With `Cc1ccc(CN(C)C(=O)CN2CCCC(Cn3cncn3)C2)o1` (stereo not given), the INHIBITION is listed as 15.6%.

Consider `COc1cc(OC)cc(-c2cc(CN)nc3ccnn23)c1`, for which the INHIBITION is given as -18.2%.

With `CC(C)Nc1nc2c(s1)C(=O)CN(C(=O)NCCc1ccccc1)C2`, the INHIBITION is -7.79%.

For the compound `O=C(NCC(CO)Cc1cccc(OC(F)(F)F)c1)c1cnccn1` (stereo not given), the INHIBITION was 30.8%.

On to `O=S(=O)(c1cccnc1)N1CCN(Cc2nc(-c3ccco3)cs2)CC1`, for which the INHIBITION turned out to be 33.4%.

As to `CCn1cnnc1CNC(=O)c1ccc(Cl)cc1F`, the INHIBITION is recorded as 36.2%.

For `COCCC(=O)N1CCC2(COCc3cnc(N4CCOCC4)nc32)C1` (stereo not given), the INHIBITION is reported as 34.7%.

On to `c1cc(CO[C@@H]2CC[C@H]3[C@H]2OCCN3CC2CCOCC2)ccn1`, for which the INHIBITION is 68.8%.

As to `Cc1cc(C(=O)N(C)S(C)(=O)=O)ccc1F`, the INHIBITION is 61%.

On to `CC(C)c1cc(C(=O)NCC2(C(N)=O)CCOCC2)nn1C(C)(C)C`, for which the INHIBITION is 62.4%.

As for `CC(CC(=O)Nc1ncn(CC(=O)N2CCCCCC2)n1)C1CC1` (stereo not given), the INHIBITION is given as -28.8%.

In the case of `Cc1csc(N2CCCN(C(=O)Cc3cccs3)CC2)n1`, the INHIBITION is reported as 14.4%.

For `CN(CC1(CO)CCCC1)c1nc2c(c(=O)[nH]1)Cc1ccccc1OC2`, the INHIBITION came to 71.2%.

`Fc1ccc(CN2CCC(c3noc(-c4cnccn4)n3)CC2)cc1F`: the INHIBITION is listed as 18.3%.

In the case of `Cn1cnc2c1C(C(=O)N1CCCC1)N(CC1CC1)CC2` (stereo not given), the INHIBITION came to 0.804%.

On to `O=C(NC1CC1)N1CCOCC2(CCN(Cc3cccs3)C2)C1` (stereo not given), for which the INHIBITION was -0.371%.

For `CN(C)C(=O)N[C@H]1CN(Cc2ccc3c(c2)OCO3)[C@@H]2CCCO[C@H]12`, the INHIBITION is on record as 27.2%.

On to `O=C1CCC2(CCN(Cc3cscn3)CC2)CN1CC1CCCO1` (stereo not given), for which the INHIBITION was -23.5%.

As for `Cc1cnn(C2CCCN(C(=O)c3cccc(Cn4ccnc4)c3)C2)c1` (stereo not given), the INHIBITION is on record as 42.9%.

As for `Cc1cc(C(N)=O)ccc1NC(=O)c1nc(N2CCCCC2)ncc1Cl`, the INHIBITION is on record as 49.3%.

As for `CCOCCN1CCN(CCCS(C)(=O)=O)CC1C` (stereo not given), the INHIBITION is reported as -52.5%.

`CNC(=O)CC1CC2(CCN(c3ncccn3)CC2)c2ccccc21` (stereo not given): the INHIBITION worked out at 55.6%.

Take `CC1COCCN1C(=O)Cc1cc(Cl)c2c(c1)OCCCO2` (stereo not given): the INHIBITION was 0.348%.

Take `CC(=O)NCC1CCC2(CCN(c3nccc(C4CCCC4)n3)CC2)O1` (stereo not given): the INHIBITION is on record as 42.1%.

As to `CN(C)c1cccc(C(=O)Nc2cn(C)c(=O)n(C)c2=O)c1`, the INHIBITION is 31.2%.
